In general, inhibition refers to the drop in the measured response relative to a control, in per cent.

Active and inactive are the calls of the source. Rule as the data show it, unless noted: active = inhibition above about 30%; inactive = the rest.

Nuclear receptor coactivator 3 (Homo sapiens), sequence (Q9Y6Q9 whole entry, looked up, the tested form may be a part): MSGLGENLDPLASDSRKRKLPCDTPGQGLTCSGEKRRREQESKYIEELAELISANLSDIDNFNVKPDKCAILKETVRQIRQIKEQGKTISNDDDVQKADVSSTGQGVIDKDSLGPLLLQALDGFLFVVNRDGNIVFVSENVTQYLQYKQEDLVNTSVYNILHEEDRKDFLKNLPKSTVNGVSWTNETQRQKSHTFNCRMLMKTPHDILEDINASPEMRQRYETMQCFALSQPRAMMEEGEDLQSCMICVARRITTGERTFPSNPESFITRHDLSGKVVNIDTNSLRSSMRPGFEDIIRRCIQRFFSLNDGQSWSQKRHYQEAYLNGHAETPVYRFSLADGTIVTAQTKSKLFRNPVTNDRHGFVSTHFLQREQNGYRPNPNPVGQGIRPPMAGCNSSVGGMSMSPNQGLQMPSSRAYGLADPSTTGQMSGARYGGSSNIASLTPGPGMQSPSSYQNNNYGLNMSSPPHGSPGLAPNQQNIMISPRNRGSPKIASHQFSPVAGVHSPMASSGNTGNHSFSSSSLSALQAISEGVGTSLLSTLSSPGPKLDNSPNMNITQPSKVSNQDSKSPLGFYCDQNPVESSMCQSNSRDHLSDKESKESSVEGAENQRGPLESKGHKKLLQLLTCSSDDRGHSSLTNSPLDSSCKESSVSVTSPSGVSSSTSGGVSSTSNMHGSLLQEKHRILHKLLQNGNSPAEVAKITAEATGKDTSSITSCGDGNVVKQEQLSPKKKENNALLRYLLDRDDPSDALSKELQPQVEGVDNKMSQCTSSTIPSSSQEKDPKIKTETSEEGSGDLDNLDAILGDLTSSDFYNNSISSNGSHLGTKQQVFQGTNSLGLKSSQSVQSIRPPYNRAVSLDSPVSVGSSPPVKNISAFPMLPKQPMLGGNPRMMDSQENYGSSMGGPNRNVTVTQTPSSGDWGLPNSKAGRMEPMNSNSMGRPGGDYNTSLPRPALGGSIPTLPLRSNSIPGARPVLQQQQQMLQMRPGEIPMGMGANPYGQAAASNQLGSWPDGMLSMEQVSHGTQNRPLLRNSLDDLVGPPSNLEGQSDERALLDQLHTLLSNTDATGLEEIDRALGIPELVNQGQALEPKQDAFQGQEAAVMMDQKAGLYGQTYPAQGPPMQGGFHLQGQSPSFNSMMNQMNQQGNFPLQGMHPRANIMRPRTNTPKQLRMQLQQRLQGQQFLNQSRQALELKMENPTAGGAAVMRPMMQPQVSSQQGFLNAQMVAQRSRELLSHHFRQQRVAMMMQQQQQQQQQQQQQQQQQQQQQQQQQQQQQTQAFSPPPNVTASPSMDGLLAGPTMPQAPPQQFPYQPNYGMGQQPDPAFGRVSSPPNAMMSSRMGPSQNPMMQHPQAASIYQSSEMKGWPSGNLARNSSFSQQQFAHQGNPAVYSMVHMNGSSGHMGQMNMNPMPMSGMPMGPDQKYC

The first assay concerns the target Nuclear receptor coactivator 3 (Homo sapiens) (UniProt Q9Y6Q9). The assay can be described thus: NCOA3 GAL4-fusion reporter inhibition – cell-based, luminescence, quadruplicate, confirmation (AID 588792;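 active = mean inhibition over 43.08%, the solvent-only control mean plus 3 SD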;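 also: 0% = DMSO treated cells and 100% = gossypol at 36 µM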). The conditions noted are these: HEK293 GAL4-SRC3 luciferase reporter, at 3.6 µM, hits give high values. In general terms: In a reporter assay the amount or activity of a reporter protein is the signal.
Take `CCCC(=O)NC(c1ccc(C)cc1)c1ccc2cccnc2c1O` (stereo not given): the inhibition is 73.8% (active).

On to `Cc1nn(C(C)(C)C)c(C)c1/C=N/OC(=O)Nc1ccc(Cl)cc1`, for which the inhibition is 94% (active).

For `O=C(Nc1nc(-c2ccccc2)cs1)c1ccccc1NS(=O)(=O)c1ccc(F)cc1`, the inhibition is 40.7% (inactive).

Take `CCCCCCCn1c2c(c(=N)c3c1CCC3)CCCC2`: the inhibition is 70.2% (active).

Consider `CC(=NNC(=S)Nc1ccccc1)c1ccccn1`, for which the inhibition was 41% (inactive).

In the case of `O=NN(CC(=O)NNc1ccccc1)CC(=O)NNc1ccccc1`, the inhibition was 22.6% (inactive).

Regarding `CC1(C)N=C(N)N=C(N)N1CCCCc1ccccc1`, the inhibition was 45.9% (active).

As to `Cc1ccc(/C=C/C(=O)c2c(C)cc(C)[nH]c2=O)cc1`, the inhibition was 46.8% (active).

`COc1ccc(N=C(NN)c2ccc3ccccc3n2)cc1`: the inhibition is -51.2% (inactive).

Regarding `O=[N+]([O-])c1cc(CN2CCN(c3ccccc3)CC2)c(O)c2ncccc12`, the inhibition is 48.3% (active).

On to `N=C1C=CC(=C(c2ccc(N)cc2)c2ccc(N)cc2)C=C1`, for which the inhibition was 56.2% (active).

For the compound `C=C1C(=O)c2sccc2C(c2ccc(OC)c(OC)c2)C1COC(C)=O` (stereo not given), the inhibition is 67.7% (active).

With `Cn1cnc([N+](=O)[O-])c1Sc1nc(N)nc2c1ncn2C1OC(CO)C(O)C1O` (stereo not given), the inhibition is 43.8% (active).

Consider `O=C(NC(Nc1nc2ccc([N+](=O)[O-])cc2s1)(C(F)(F)F)C(F)(F)F)c1cccnc1`, for which the inhibition is 62.8% (active).

Consider `CC(=NNC(=S)Nc1ccccc1Cl)c1ccccn1`, for which the inhibition is 41.9% (inactive).

As for `CCN1/C(=C/c2ccc3cc(C)ccc3[n+]2CC)Sc2cc(C)c(C)cc21`, the inhibition was 38.9% (inactive).

Take `O=C1[C@@H]2Cc3c([nH]c4ccccc34)C(c3ccc([N+](=O)[O-])cc3)N2C(=O)CN1C1CC1` (stereo not given in full): the inhibition is 63.7% (active).

For the compound `Cc1ccc(-c2cn(-c3ccccc3)c3[n+]2CCCS3)cc1`, the inhibition is 1.67% (inactive).

Turning to `CC(=O)Nc1ccc(SCC(=O)c2cc(C)n(Cc3cccs3)c2C)cc1`, the inhibition was 52.1% (active).

For `CN(Cc1cnc2nc(N)nc(N)c2n1)c1ccc(C(=O)NC(CCC(=O)O)C(=O)O)cc1` (stereo not given), the inhibition was 66.2% (active).

Regarding `COc1cccc(/C=N/Nc2ccc(C(=O)O)cc2)c1O`, the inhibition was 68% (active).

Consider `c1ccc(-c2nn(-c3ccccc3)[n+](-c3ccccc3)n2)cc1`, for which the inhibition is 20.3% (inactive).

In the case of `Nc1nc(N)nc(-c2cc(O)ccc2O)n1`, the inhibition is 78.4% (active).

Take `O=C(Nc1ccc([N+](=O)[O-])cc1)c1ccc(Cn2cc([N+](=O)[O-])cn2)cc1`: the inhibition is 43.1% (active).

Consider `CCn1cc(/C=C/c2cc[n+](C)cc2)c2ccccc21`, for which the inhibition is 21.5% (inactive).

For the compound `c1ccc(-c2cccc(-c3ccccn3)n2)nc1`, the inhibition was 75.8% (active).

For the compound `CCN1/C(=C/c2ccc3cccc(C)c3[n+]2CC)Sc2ccccc21`, the inhibition is 35.1% (inactive).

For the compound `CN(C)CCOc1ccc2c(c1)C(=O)C(=Cc1ncc([N+](=O)[O-])n1C)C2`, the inhibition is 54.2% (active).

Regarding `COc1ccc(C)cc1NC(=O)c1nnn(Cc2cccc(C(F)(F)F)c2)c1N`, the inhibition was 10.7% (inactive).

In the case of `COc1cc(NS(C)(=O)=O)ccc1Nc1c2ccccc2nc2ccccc12`, the inhibition was 63.6% (active).

Regarding `COc1cccc(/C=N/Nc2ncnc3scc(-c4ccccc4)c23)c1O`, the inhibition was 83.3% (active).

Turning to `CCN1/C(=C/c2ccc3ccccc3[n+]2CC)C=Cc2ccccc21`, the inhibition is 74% (active).

Consider `N=c1c2c(n(Cc3cccc(Cl)c3)c3c1CCC3)CCCC2`, for which the inhibition was 42.1% (inactive).

Consider `CC(C)(O)C#Cc1ccc([C@@H]2C[C@H]3CN(c4ccccc4)C(=O)[C@]34CCCN24)s1`, for which the inhibition is 42.9% (inactive).

As for `Oc1cccc2cc(Nc3ccccc3)cnc12`, the inhibition was 60.4% (active).

On to `COc1ccccc1C(=O)Nc1nc(-c2ccc(S(=O)(=O)N3CCOCC3)cc2)cs1`, for which the inhibition was 68% (active).

As for `Cc1ccc2ccc3cccnc3c2n1`, the inhibition is -1.81% (inactive).

`CCCCCCCCCn1ccc(=N)cc1`: the inhibition was 68.9% (active).

As for `Cc1ccc2[nH]c3nc(N/N=C/c4cccc(O)c4)nnc3c2c1`, the inhibition is 35.7% (inactive).

On to `CC1(C)CC(N2CCN(Cc3ccccc3)CC2)=CC(=[N+]2CCCCC2)C1`, for which the inhibition is 30.2% (inactive).

In a further assay the test system is transactivating tegument protein VP16 (Human herpesvirus 1), Gal4-VP16 luciferase reporter. The assay can be described thus: repression of VP16-driven luciferase reporter – cell-based, luminescence, high throughput, counter-screen for SRC3 inhibitor project (AID 588794). The conditions noted are these: mammalian cells, at 3.6 µM, hits give high values.
As to `CCCC(=O)NC(c1ccc(C)cc1)c1ccc2cccnc2c1O` (stereo not given), the inhibition is 61.9% (active).

On to `Cc1nn(C(C)(C)C)c(C)c1/C=N/OC(=O)Nc1ccc(Cl)cc1`, for which the inhibition is 91.8% (active).

For `O=C(Nc1nc(-c2ccccc2)cs1)c1ccccc1NS(=O)(=O)c1ccc(F)cc1`, the inhibition was 65.5% (active).

With `CCCCCCCn1c2c(c(=N)c3c1CCC3)CCCC2`, the inhibition is 81.8% (active).

Turning to `CC(=NNC(=S)Nc1ccccc1)c1ccccn1`, the inhibition is 70.5% (active).

Turning to `O=NN(CC(=O)NNc1ccccc1)CC(=O)NNc1ccccc1`, the inhibition was 29.9% (active).

For `CC1(C)N=C(N)N=C(N)N1CCCCc1ccccc1`, the inhibition was 24.4% (inactive).

`Cc1ccc(/C=C/C(=O)c2c(C)cc(C)[nH]c2=O)cc1`: the inhibition is 40% (active).

As for `COc1ccc(N=C(NN)c2ccc3ccccc3n2)cc1`, the inhibition is -47.1% (inactive).

Consider `O=[N+]([O-])c1cc(CN2CCN(c3ccccc3)CC2)c(O)c2ncccc12`, for which the inhibition was 56.4% (active).

For `N=C1C=CC(=C(c2ccc(N)cc2)c2ccc(N)cc2)C=C1`, the inhibition is 60% (active).

Take `C=C1C(=O)c2sccc2C(c2ccc(OC)c(OC)c2)C1COC(C)=O` (stereo not given): the inhibition was 59% (active).

As for `Cn1cnc([N+](=O)[O-])c1Sc1nc(N)nc2c1ncn2C1OC(CO)C(O)C1O` (stereo not given), the inhibition was 14.7% (inactive).

Take `O=C(NC(Nc1nc2ccc([N+](=O)[O-])cc2s1)(C(F)(F)F)C(F)(F)F)c1cccnc1`: the inhibition was 75.3% (active).

Regarding `CC(=NNC(=S)Nc1ccccc1Cl)c1ccccn1`, the inhibition is 71.8% (active).

Consider `CCN1/C(=C/c2ccc3cc(C)ccc3[n+]2CC)Sc2cc(C)c(C)cc21`, for which the inhibition is 65.4% (active).

Regarding `O=C1[C@@H]2Cc3c([nH]c4ccccc34)C(c3ccc([N+](=O)[O-])cc3)N2C(=O)CN1C1CC1` (stereo not given in full), the inhibition is 64% (active).

Turning to `Cc1ccc(-c2cn(-c3ccccc3)c3[n+]2CCCS3)cc1`, the inhibition is 27.5% (inactive).

On to `CC(=O)Nc1ccc(SCC(=O)c2cc(C)n(Cc3cccs3)c2C)cc1`, for which the inhibition is 40.1% (active).

Consider `CN(Cc1cnc2nc(N)nc(N)c2n1)c1ccc(C(=O)NC(CCC(=O)O)C(=O)O)cc1` (stereo not given), for which the inhibition is 22% (inactive).

Regarding `COc1cccc(/C=N/Nc2ccc(C(=O)O)cc2)c1O`, the inhibition is 63.8% (active).

With `c1ccc(-c2nn(-c3ccccc3)[n+](-c3ccccc3)n2)cc1`, the inhibition was 14.7% (inactive).

With `Nc1nc(N)nc(-c2cc(O)ccc2O)n1`, the inhibition was 53.5% (active).

`O=C(Nc1ccc([N+](=O)[O-])cc1)c1ccc(Cn2cc([N+](=O)[O-])cn2)cc1`: the inhibition was 58.7% (active).

As to `CCn1cc(/C=C/c2cc[n+](C)cc2)c2ccccc21`, the inhibition was 38.4% (active).

With `c1ccc(-c2cccc(-c3ccccn3)n2)nc1`, the inhibition is 39.9% (active).

Regarding `CCN1/C(=C/c2ccc3cccc(C)c3[n+]2CC)Sc2ccccc21`, the inhibition was 63.3% (active).

For the compound `CN(C)CCOc1ccc2c(c1)C(=O)C(=Cc1ncc([N+](=O)[O-])n1C)C2`, the inhibition was 35.2% (active).

As to `COc1ccc(C)cc1NC(=O)c1nnn(Cc2cccc(C(F)(F)F)c2)c1N`, the inhibition was 41.8% (active).

As to `COc1cc(NS(C)(=O)=O)ccc1Nc1c2ccccc2nc2ccccc12`, the inhibition is -6.87% (inactive).

In the case of `COc1cccc(/C=N/Nc2ncnc3scc(-c4ccccc4)c23)c1O`, the inhibition was 70.3% (active).

Turning to `CCN1/C(=C/c2ccc3ccccc3[n+]2CC)C=Cc2ccccc21`, the inhibition was 86.2% (active).

On to `N=c1c2c(n(Cc3cccc(Cl)c3)c3c1CCC3)CCCC2`, for which the inhibition is 65.2% (active).

For the compound `CC(C)(O)C#Cc1ccc([C@@H]2C[C@H]3CN(c4ccccc4)C(=O)[C@]34CCCN24)s1`, the inhibition is 41.9% (active).

Consider `Oc1cccc2cc(Nc3ccccc3)cnc12`, for which the inhibition was 63.3% (active).

As for `COc1ccccc1C(=O)Nc1nc(-c2ccc(S(=O)(=O)N3CCOCC3)cc2)cs1`, the inhibition is 82.1% (active).

Consider `Cc1ccc2ccc3cccnc3c2n1`, for which the inhibition was 18.9% (inactive).

With `CCCCCCCCCn1ccc(=N)cc1`, the inhibition was 84.2% (active).

For `Cc1ccc2[nH]c3nc(N/N=C/c4cccc(O)c4)nnc3c2c1`, the inhibition was 54.6% (active).

For `CC1(C)CC(N2CCN(Cc3ccccc3)CC2)=CC(=[N+]2CCCCC2)C1`, the inhibition is 50.7% (active).

Values taken from PubChem BioAssay.
